As a reminder, the inhibition is the change of the read-out against control, counted positive when it falls.

For 32 compounds, inhibition results are on record in PubChem BioAssay AID2129 (The Scripps Research Institute Molecular Screening Center, 2009).

In all, about 320,000 compounds went through this assay and about 2,200 (0.69%) were called active. The full list was thinned out, with actives kept by preference. Unmarked numbers belong to inactive results.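 Rule for the calls: active = inhibition above the mean of all tested compounds plus 3 SD, cutoff set per campaign (cut at about 30% in these data); inactive = the rest.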

Bcl-2-like protein 1 (Homo sapiens), sequence (Q07817 whole entry, looked up): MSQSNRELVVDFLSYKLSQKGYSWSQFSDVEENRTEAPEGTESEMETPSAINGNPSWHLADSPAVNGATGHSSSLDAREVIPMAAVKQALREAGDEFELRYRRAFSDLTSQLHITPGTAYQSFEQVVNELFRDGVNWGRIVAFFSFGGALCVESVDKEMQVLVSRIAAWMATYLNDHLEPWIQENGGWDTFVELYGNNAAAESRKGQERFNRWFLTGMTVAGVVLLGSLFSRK

This test has as its target Bcl-2-like protein 1 (Homo sapiens) (UniProt Q07817). Put plainly: Bcl-xL/Bim BH3 interaction blockers – biochemical, fluorescence polarization, HTS, primary screen (AID 2129).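 Note: 0% = DMSO wells and 100% = unlabeled Bim-BH3 peptide competitor; inhibitors lower millipolarization by displacing the labeled peptide.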 Conditions: GST-Bcl-xL / FITC-Bim BH3 peptide fluorescence polarization; at 10.9 µM; active compounds read high.
`COCCN1C=C2C(=O)C(C)(OC(=O)C3CCCC3)C(=O)C=C2C=C1c1ccsc1` (configuration not stated): the inhibition was 34.2% (active).

With `Cc1ccc(S(=O)(=O)NNC(=O)/C=C/c2cccc(F)c2)cc1`, the inhibition was 6.57%.

Regarding `Cc1ccc(Cc2cnc(NC(=O)/C(C#N)=C/c3ccc(-c4cccc([N+](=O)[O-])c4)o3)s2)cc1`, the inhibition is 1.29%.

`CCCOc1ccc(C2c3c(oc4cc(C)c(C)cc4c3=O)C(=O)N2CCCN2CCOCC2)cc1` (configuration not stated): the inhibition is 11.6%.

In the case of `Cc1cnc(C(=O)Oc2cccc(Cl)c2Cl)cn1`, the inhibition is 9.01%.

As to `O=C(CSc1n[nH]c(-c2cccnc2)n1)Nc1ccc(Cl)cc1`, the inhibition is 2.31%.

As for `CCOc1ccc(C(=O)NC2CCN(C(=O)Nc3ccccc3OC)CC2)cc1`, the inhibition was 1.4%.

For the compound `CCOC(=O)c1oc2c(CN3CCN(CCO)CC3)c(O)c(CC)cc2c(=O)c1-c1nc2ccccc2s1`, the inhibition is 4.57%.

Take `CN(C)S(=O)(=O)c1ccc(Cl)c(NC(=O)COC(=O)CC(NC(N)=O)c2ccc(Cl)cc2)c1` (configuration not stated): the inhibition is -5.65%.

On to `CCOC(=O)c1cc2n(c1N)-c1ccccc1C2=O`, for which the inhibition was 140% (active).

As to `O=C(CSC(=S)N1CCCCC1)c1c(F)cccc1F`, the inhibition is 3.52%.

Consider `CC(=O)C1=C(C)NC(C)=C(C(C)=O)C1c1cn(-c2ccccc2)nc1-c1cccs1`, for which the inhibition was -1.97%.

`COc1ncnc2c1N=C1CC(C)(C)CC(N)=C1S2`: the inhibition is 163% (active).

On to `CN(C)c1ccc(Nc2c3c4c(cccc4n(C)c2=O)C(=O)c2ccccc2-3)cc1`, for which the inhibition is 54.3% (active).

Turning to `O=C(NCc1ccccn1)c1ccc2nc(-c3ccco3)c(-c3ccco3)nc2c1`, the inhibition was 61.7% (active).

Consider `CCCn1c(C(C)Nc2nc(-c3ccc(C)cc3)cs2)nc2cc(Cl)c(N3CCCCC3)cc21` (configuration not stated), for which the inhibition is 4.98%.

As to `C/C(=N\NC(=O)c1ccoc1C)c1ccccc1O`, the inhibition was 4.04%.

Consider `CSc1ccc(CN2C(=O)NC3(CCCCCC3)C2=O)cc1`, for which the inhibition is 0.37%.

As for `CCOC(=O)c1c(C)oc(C)c(C(=O)OCC)c1=O`, the inhibition is 2.36%.

For the compound `Cc1[nH]c2ccccc2c1CCN(Cc1cccs1)C(=S)NC(C)(C)C`, the inhibition is 3.98%.

Turning to `COc1cccc(COc2ccc(N(C)S(=O)(=O)c3ccccc3)cc2)c1`, the inhibition was -4.97%.

For `O=C(Cn1cc(C(F)(F)F)ccc1=O)N/N=C/c1ccc(Cl)cc1Cl`, the inhibition was 4.51%.

On to `Cc1cccc(C(=O)OCC(=O)NCC(C)C)c1O`, for which the inhibition was 2.99%.

For `COC(=O)c1ccc(C)c(NC(=O)C2CC(=O)N(C3CCCC(C)C3C)C2)c1` (configuration not stated), the inhibition was 4.61%.

Consider `CN(C(=O)COC(=O)c1nc(Cl)ccc1Cl)C1CCS(=O)(=O)C1` (configuration not stated), for which the inhibition was -2.39%.

On to `COc1cc(C(=O)N2C(=O)c3cccc(N)c3C2=O)cc(OC)c1OC`, for which the inhibition was 11.8%.

On to `O=C(CN1CCSCC1)N/N=C/c1ccc(F)cc1F`, for which the inhibition was 2.55%.

Take `COc1ccc(S(=O)(=O)Nc2cc(C)on2)cc1NC(C)=O`: the inhibition was 3.59%.

As to `Oc1[nH]c2ccc(Br)cc2c1N=Nc1nn[nH]n1`, the inhibition was 1.22%.

Turning to `Cc1ccc(-c2noc(C3CCCN(C(=O)c4cccc(Cl)c4)C3)n2)o1` (configuration not stated), the inhibition is -3.97%.

With `Cc1ccc(-n2c(C)cc(/C=C(\C#N)C(=O)NCC3CCCO3)c2C)cc1` (configuration not stated), the inhibition is -0.52%.

As for `Cc1cccn2c(=O)c3cc(C#N)c(=O)n(CCCN4CCOCC4)c3nc12`, the inhibition was 28.5%.
